# What was measured:
# Details in all cases: concentration: 1 μM, replicates: in singlicate; n = 1
# EPHB3 = test system: EPHB3
# EPHB4 = test system: EPHB4
# EPHB6 = test system: EPHB6
# ERBB2 = test system: ERBB2
# ERBB3 = test system: ERBB3
# ERBB4 = test system: ERBB4
# ERK1 = test system: T1, ERK1
# T1 construct: gene MAPK3
# ERK2 = test system: T2, ERK2
# T2 construct: gene MAPK1
# ERK3 = test system: T3, ERK3
# T3 construct: gene MAPK6
# ERK4 = test system: T4, ERK4
# T4 construct: gene MAPK4
# 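Also: KINOMEscan kinase panel screen.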
Compound,%Inh (EPHB3) [%],%Inh (EPHB4) [%],%Inh (EPHB6) [%],%Inh (ERBB2) [%],%Inh (ERBB3) [%],%Inh (ERBB4) [%],%Inh (ERK1) [%],%Inh (ERK2) [%],%Inh (ERK3) [%],%Inh (ERK4) [%]
COc1cc(Nc2nccc(N3CCC(NC(=O)C4COc5ccccc5O4)C3)n2)cc(OC)c1OC (stereo not drawn) [GSK1379761],0,7,93.9,50,37,30,0,0,5,15
Cc1ccc(Oc2ccc(Nc3ncnc4cc[nH]c34)cc2C)cn1,26,28,53,100,24,29,0,26,0,7
COc1cc2nccc(Nc3cccc(Oc4ccccc4)c3)c2cc1OC.Cl [GW284543],0,0,79,24,66,31,18,0,0,10
O=C(Nc1n[nH]c2nc(-c3ccccc3)c(Br)cc12)C1CC1 [SB-708998],5,13,23,11,3,0,5,0,2,0
FC(F)(F)c1ccc(-c2ncn(CCCN3CCOCC3)c2-c2ccncc2)cc1 [SB-217780],0,9,18,16,0,47,0,0,7,0
Nc1n[nH]c2nnc(-c3ccccc3)c(-c3ccccc3)c12 [GW554060],43,8,17,27,16,32,0,0,3,0
Nc1nc(-c2ccccc2F)c(-c2ccnc3ccccc23)s1 [GW560459],0,1,0,71,0,36,10,0,0,0
Cl.c1ccc(Cn2cnc3cc(Nc4ncnc5ccccc45)ccc32)cc1 [GW272142],12,13,80,38,0,33,0,0,19,0
CCc1ccc(-c2ccc3c(c2)-c2nn(C)cc2S(=O)(=O)N3C)cc1,0,0,12,2,24,0,3,0,0,0
COc1cccc(C2=C(Nc3cccc(C(=O)O)c3)C(=O)NC2=O)c1 [SB-390770],8,7,21,6,16,0,0,0,2,0
CCS(=O)c1ccc(-c2coc3ccc(-c4nnc(C)o4)cc23)cc1 (stereo not drawn),0,9,3,8,3,9,0,13,0,0
COc1cc(Nc2nccc(N3CCC(NC(=O)C(C)c4ccc(Cl)cc4)C3)n2)cc(OC)c1OC (stereo not drawn) [GSK1379757],23,11,94.7,61,0,26,0,0,5,12
COc1cc2ncn(-c3cc(OCc4ccc(S(C)(=O)=O)cc4)c(C(N)=O)s3)c2cc1OC [GW869979],0,0,38,0,11,0,10,2,6,0
Nc1n[nH]c2ncc(-c3ccccc3)cc12 [SB-517081],9,9,39,24,0,0,3,0,0,23
CCC(=O)c1c(-c2ccccc2)c2cc(Cl)ccc2c(=O)n1Cc1ccc(C(=O)O)cc1,5,0,0,16,0,0,0,5,0,0
C[C@@H]1CC[C@H](C(=O)NC2CCCCC2)CN1c1cc(-c2ccc3c(N)n[nH]c3c2)nc(N)n1 [GSK2291363],20,21,96.7,21,0,35,14,25,21,28
CC(C)(C)c1ccc(C(=O)Nc2cn3cc(-c4ccccc4)ccc3n2)cc1,3,0,0,50,0,4,0,0,0,6
Fc1cccc(CSc2nnc(-c3ccc4c(c3)CCO4)o2)c1,0,0,14,59,8,0,5,30,21,0
COC(=O)c1c(-c2ccccc2)c2cc(Br)ccc2c(=O)n1Cc1ccc(NC(=O)CCC(=O)O)cc1,19,13,14,57,0,0,0,29,3,3
CCCNC(=O)Nc1ccc(Oc2ncnc3ccn(C)c23)cc1,0,0,5,33,1,4,0,0,2,0
COc1ccc(Nc2nccc(N3CCC(NS(=O)(=O)c4ccc(NC(C)=O)cc4)C3)n2)cc1 (stereo not drawn) [GSK1379729],35,25,28,20,18,0,20,10,6,0
Cc1c(Cn2c(C)nn3c(=O)cc(N4CCO[C@H](C)C4)nc23)cccc1C(F)(F)F [GSK2373690],10,0,0,7,0,32,17,14,10,2
COc1cc2ncn(-c3cc(OCc4ccncc4Br)c(C(N)=O)s3)c2cc1OC [GW854278],0,18,3,11,37,0,0,0,0,4

Compound,%Inh (EPHB3) [%],%Inh (EPHB4) [%],%Inh (EPHB6) [%],%Inh (ERBB2) [%],%Inh (ERBB3) [%],%Inh (ERBB4) [%],%Inh (ERK1) [%],%Inh (ERK2) [%],%Inh (ERK3) [%],%Inh (ERK4) [%]
CN1C(=O)C(Nc2ccccc2)=C(c2ccccc2)C1=O [SB-300079],0,0,0,20,28,18,0,10,9,31
Cc1cccc(-c2cc(-c3c[nH]nc3-c3ccccn3)ccn2)c1 [GW679395],25,22,74,19,0,36,0,0,0,19
CCn1c(-c2ccoc2)nc2cnccc21 [SB-733887],17,0,26,8,14,0,0,0,12,11
O=c1cc(N2CCOCC2)nc2n(Cc3ccc(F)c(Cl)c3)ccn12 [GSK2297099],8,15,5,0,0,24,0,0,0,25
COC(=O)c1c(-c2ccccc2)c2cc(Br)ccc2c(=O)n1Cc1ccc(S(C)(=O)=O)cc1,30,18,34,55,6,13,1,38,4,3
COc1cccc(-n2cnc3c(N)ncnc32)c1 [SKF-97416],0,0,28,31,46,1,0,0,5,0
Nc1nccc2scc(-c3ccc4c(c3)CCN4C(=O)Cc3ccccc3)c12 [GSK2576924],4,22,88,31,0,8,0,0,0,33
Cc1cccc(-c2nc(Nc3ccc4c(cnn4C)c3)c3ccccc3n2)n1 [GW876731],0,0,13,0,0,8,0,0,0,0
Nc1nc(N)c2nc(-c3ccccc3)[nH]c2n1 [SKF-12778],0,13,39,22,4,0,7,5,6,0
COC(=O)c1c(-c2ccccc2)c2cc(C)ccc2c(=O)n1Cc1ccccc1,45,1,0,5,0,0,0,9,0,0
COc1cc2nccc(Nc3ccc(OCc4ccc(NC(C)=O)cc4)cc3)c2cc1OC.Cl [GW440135],32,19,19,31,40,9,0,0,5,0
COc1ccc(-n2cnc3c(N)ncnc32)cc1 [SKF-97236],0,0,1,7,0,1,14,9,0,0
O=C(NCc1cccs1)c1cc(C(=O)c2c(Cl)cccc2Cl)c[nH]1 [GW823670],0,0,0,0,0,20,0,5,0,0
COc1cc(Nc2ccnc3ccc(C(F)(F)F)cc23)cc(OC)c1OC [GW577382],14,20,49,16,30,23,0,5,0,1
CCn1c(-c2nonc2N)nc2ccccc21 [SB-693162/GW549034],0,0,45,0,4,0,0,10,0,0
Cc1nnc(-c2ccc3ncn(-c4ccc(S(C)=O)cc4)c3c2)o1 (stereo not drawn),35,6,3,29,0,11,0,26,0,15
COc1ccc(-c2cc3c(C)nc(N)nc3n([C@H]3CC[C@H](OCCO)CC3)c2=O)cn1,16,5,4,13,0,0,0,14,0,16
COc1ccc(-c2cc3c(C)nc(N)nc3n([C@H]3CC[C@H](O)CC3)c2=O)cn1,0,0,4,0,0,0,0,0,0,5
COc1cc2ncn(-c3cc(OCCCc4ccccc4)c(C(N)=O)s3)c2cc1OC [GSK205189],0,6,39,12,0,0,5,3,0,0
O=C(Nc1n[nH]c2cc(-c3ccccc3F)ccc12)C1CC1 [SB-733371],0,5,0,0,0,18,0,0,0,0
OCCCNc1nccc(-c2c(-c3cccc(C(F)(F)F)c3)nn3cc(C(F)(F)F)ccc23)n1 [GW630813],0,10,0,19,12,40,0,0,0,0
Cc1nn2c(=O)cc(N3CCOCC3)nc2n1Cc1cccc(Cl)c1Cl [GSK2342769],16,16,0,0,0,0,0,0,0,5
CCC(=O)c1c(-c2ccccc2)c2cc(Cl)ccc2c(=O)n1Cc1cc(C(=O)NC2CC2)n(C)n1,20,23,25,9,4,0,0,10,0,5

Compound,%Inh (EPHB3) [%],%Inh (EPHB4) [%],%Inh (EPHB6) [%],%Inh (ERBB2) [%],%Inh (ERBB3) [%],%Inh (ERBB4) [%],%Inh (ERK1) [%],%Inh (ERK2) [%],%Inh (ERK3) [%],%Inh (ERK4) [%]
CCC(=O)c1c(-c2ccccc2)c2cc(Cl)ccc2c(=O)n1Cc1cc(S(C)(=O)=O)n(CC(N)=O)n1,0,0,15,39,0,0,0,0,0,0
Cc1nc(N(C)[C@H]2CN(C(=O)CC#N)CC[C@H]2C)c2cc[nH]c2n1,6,9,19,7,0,0,8,13,5,19
CN(C)c1cc(-c2ccc3c(N)n[nH]c3c2)nc(N)n1 [GSK2219329],9,13,3,25,0,30,15,0,11,0
CCC(=O)c1c(-c2ccccc2)c2cc(Cl)ccc2c(=O)n1Cc1cc(S(C)(=O)=O)n(CCC(C)(C)O)n1,9,0,21,0,7,20,12,32,14,14
Cc1ccc(-c2ccc3c(ccc4sc5c(c43)NC[C@@H](C)N=C5N(C)C)n2)cn1,0,0,15,8,0,3,0,0,1,14
Nc1ncnc2c1ncn2-c1cccc2ccccc12 [SKF-97184],0,0,0,10,26,41,0,0,0,0
O=C1NC(=O)C(c2ccccc2)=C1Nc1cccc(O)c1 [SB-390534],0,0,0,0,0,3,0,0,0,0
Cl.NS(=O)(=O)c1cccc(Nc2cc(-c3ccc(F)cc3)n[nH]2)c1 [GW824645],0,0,0,4,17,0,0,0,0,0
Cc1cc(Nc2nc(-c3cccc(C)n3)nc3ccccc23)ccn1 [GW872411],0,0,0,0,0,0,0,0,0,0
CCC(=O)c1c(-c2ccccc2)c2cc(Cl)ccc2c(=O)n1Cc1cc(S(C)(=O)=O)n(CC(F)F)n1,1,0,0,0,0,0,7,11,0,0
CCS(=O)(=O)c1ccc(OC)c(Nc2ncc(-c3ccc(F)cc3)o2)c1.Cl [GW591947],0,0,0,13,0,0,8,7,13,21
O=C(Nc1n[nH]c2nc(-c3ccccc3)c(Cl)cc12)C1CC1 [SB-734909],7,15,48,6,32,0,0,0,0,0
CCCC(=O)Nc1n[nH]c2ncc(-c3cccc4ccccc34)cc12 [SB-642057],0,0,41,11,0,26,8,0,0,22
CCc1nc(-c2cccc(C)c2)c(-c2ccncc2)s1,7,14,0,48,0,5,0,12,0,12
COc1cc2ncn(-c3cc(OCc4ccncc4)c(C(N)=O)s3)c2cc1OC [GSK336313],0,10,22,0,0,22,0,0,28,46
COc1cccc(C2=C(N(C)c3ccccc3)C(=O)NC2=O)c1 [SB-334865],3,0,11,41,0,0,7,0,0,46
COc1ccc(-c2coc3ccc(-c4nnc(SCc5cccc(C#N)c5)o4)cc23)cc1,6,0,0,14,0,0,0,26,0,0
COc1cc(OC)cc(-c2cc3cnc(N)nc3nc2NC(=O)NC(C)(C)C)c1,0,0,24,4,0,4,0,0,0,4
O=C(NCCNc1ccnc(Nc2ccc(F)cc2)n1)Nc1ccc2c(c1)OCO2 [GSK1379882],0,0,38,9,10,7,0,0,9,22
COc1ccc(CNC(=O)NC2CCN(c3ccnc(Nc4ccc(F)cc4)n3)C2)cc1 (stereo not drawn) [GSK1379706],6,16,30,41,47,2,6,14,14,0
Nc1ncnc2c1ncn2-c1cccc(F)c1 [SKF-97560],0,0,25,1,20,0,9,0,13,2
Cn1c(=O)c(F)c(Nc2ccc(I)cc2F)c2c(=O)n(OC[C@H](O)CO)cnc21,17,32,0,0,41,3,0,8,9,7
Cc1ccccc1COc1cc(-n2cnc3cc(Cl)ccc32)sc1C(N)=O [GW813349],0,10,17,14,54,0,1,0,0,0
